# Screening results (PubChem BioAssay)
# Compounds with a hit are over-represented: about 4.2% of the library has one in this group of screens.
# a7 integrin act = integrin-mediated muscular dystrophy alleviation activation; alpha7betagal myoblasts, beta-gal FDG fluorescence, 48 h; Potency, µM (titrated, usually from 38.3 µM), for the others: top-dose activation, usual class: activators; 350,000 compounds, 0.064% hits;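 also: 100% = response of the positive control SU9516; nearly all actives have a fitted effect of over 60% in size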
#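 Alpha7betagal+/- myoblasts (passage 13) were plated 16-24 hr, then exposed to compounds (1:260 dilution of DMSO stock) for 48 hours at 37C. After MPER lysis, β-galactosidase reporter activity was read as FDG fluorescence (ex 480/em 540) after 30 minutes.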
# MCF10A rerep = DNA re-replication induction in MCF 10a cells | 350,000 compounds, 2.9% hits | AID 624296 | MCF 10A DNA re-replication, Hoechst nuclear intensity, 48 h | Potency, µM (top dose mostly 46.1 µM), for inactives: at the top dose activity, positive = re-replication, most hits filed as activators; also: % of control where 0% means no effect; nearly all actives have a fitted effect of over 50% in size
# SW480 rereplic = induces DNA re-replication in SW480 colon adenocarcinoma cells | AID 624297 | 340,000 compounds, 1.8% hits | Potency, µM (highest dose often 46.1 µM), without a hit: top-dose re-replication activation, usual class: activators | SW480 DNA re-replication, Hoechst DNA content imaging, 48 h; also: % of control where 0% means no effect; nearly all actives have a fitted effect of over 55% in size
#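 Cells (250 per well) received 23 nL compound or DMSO by pin tool and were kept 48 hr at 37 C, 5% CO2. Nuclei were then stained with Hoechst for 40 min and scanned for DNA content.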
# Mito fusion yeast = inhibitors of mitochondrial division or activators of mitochondrial fusion. S. cerevisiae fusion-defective mutant growth rescue, CellTiterGlo 48 h. Potency, µM (highest dose often 46.1 µM), for inactives: at the highest dose growth rescue (activation), most hits filed as activators. 320,000 compounds, 0.23% hits. AID 485298; also: % of control where 0% means no effect; nearly all actives have a fitted effect of over 45% in size
#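 Growth-rescue viability read-out: after 48 h at the non-permissive 37C in glycerol/ethanol YPEG, yeast mitochondrial fusion mutants are measured by CellTiterGlo luminescence; compounds (23 nl pinned per well) restoring growth score as division inhibitors or fusion activators.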
# A-T KAP1 phos = potential ataxia-telangiectasia treatments restoring KAP-1 phosphorylation | F2112 A-T fibroblasts, KAP-1 phosphorylation AlphaLISA; neocarzinostatin DNA damage 30 min before lysis | Potency, µM (top dose mostly 57.5 µM), inactives show top-dose activation, usual class: activators | 320,000 compounds, 0.19% hits; also: % of control where 0% means no effect; nearly all actives have a fitted effect of over 45% in size
#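 hTERT-immortalized A-T patient fibroblasts (F2112), 500 cells/well in OPTI-MEM, 1% FBS, got compounds for 60 min, then NCS for 30 min at 37C. Lysates were then assayed for phospho-KAP-1 by AlphaLISA (anti-pKAP1 donor, anti-KAP1 acceptor beads), 6 hr at 25C.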
# An asterisk follows results filed as active; ? = inconclusive; nt = not tested or not shown; ! = not confirmed by another sample; [ ] = another dose, or the depositor's remark. Calls follow the shape of the dose curve; as a rule, active = well fitted activation curve with a large enough effect; inconclusive = small, poorly fitted or top-dose-only effect; inactive = no such curve, though single readings can be large or run the other way. Potency is read from the fitted curve at half-maximal effect.
SMILES,a7 integrin act,MCF10A rerep,SW480 rereplic,Mito fusion yeast,A-T KAP1 phos
Cc1cc(C(=O)N2CC=C(c3ccccc3)CC2)c2ccccc2n1,-15%,?,1.3µM*,7%,0%
Cc1c([N+](=O)[O-])cc(C(=O)NCc2ccc(F)cc2)cc1[N+](=O)[O-],-16%,11%,0%,0%,-4%
Cc1ccc(C(=O)NC(=S)Nc2cc(C(F)(F)F)ccc2Cl)cc1,16%,9.2µM*,?,-2%,7%
O=C(O)c1ccc(NC2=C/C(=N/S(=O)(=O)c3cccs3)c3ccccc3C2=O)cc1,-29%,nt,nt,nt,nt
CCN(CC)c1ccc(/C=N/NC(=S)NCc2ccccc2)c(O)c1,-26%,16µM*,16µM*,8%,-2%
COc1ccc(S(=O)(=O)N2CCCC(C(=O)NCC3CCCO3)C2)cc1C (stereo not given),20%,1%,0%,3%,5%
Cc1ccc(N=Nc2ccc(O)c(/C=N\NC(=O)c3ccc(N)cc3)c2)cc1C,-4%,0%,3.7µM*,2%,-3%
O=C1N(c2ccccc2C(F)(F)F)O[C@]1(c1ccccc1)C1CCCC1,13%,18µM*,?,-36%,0%
C/C(=N\NC(=O)c1ccccc1C)c1ccc(NC(=O)c2cccs2)cc1,4%,-1%,?,-1%,-2%
N=c1c(S(=O)(=O)c2ccccc2)cc2c(=O)n3ccccc3nc2n1CCCN1CCOCC1,0%,-11%,?,2%,4%
CC(C)CC(=O)Nc1nc2ccc(S(=O)(=O)N3CCOCC3)cc2s1,14%,?,18µM*,3%,-1%
CCCCC(CC(O)COCCC)C(=O)NN (stereo not given),-24%,9%,-15%,-1%,2%
CC(=O)N1c2ccc(F)c(F)c2C[C@H]1C,10%,-3%,-2%,-12%,-14%
CC(C)(C)CC(C)(C)NC(=S)NC1CCN(Cc2ccccc2)CC1,-25%,?,?,8%,-1%
COc1ccc(C2=NN(c3nc(-c4ccc(CNC(C)=O)cc4)cs3)C(c3ccco3)C2)cc1 (stereo not given),1%,2.6µM*,?,-15%,9%
CC(C)[C@H](N[C@@H](C)c1ccccc1)c1c(O)ccc2ccccc12,-10%,-6%,38%,1%,31%
COc1ccc(CNC(=O)C(C#N)c2nc3ccccc3nc2N2CCN(C)CC2)cc1 (stereo not given),17%,2%,1%,-2%,-5%
CCOc1ccc(Nc2oc(-c3ccco3)nc2C#N)cc1,15%,?,-2%,7%,6%
Cn1c(N)c(C(C[N+](=O)[O-])c2ccccc2Cl)c(=O)n(C)c1=O (stereo not given),-43%,?,?,nt,nt
COc1ccc2nc(N3CCCCC3)c(C#N)cc2c1,16%,16µM*,?,4%,20µM*
O=C(OCc1c(Cl)nc2sccn12)c1cc2c(s1)CCCC2,7%,9%,0%,-1%,1%
CCC(C)(CCNC(=O)Cc1ccccc1)c1ccccc1OC (stereo not given),28%,0%,-15%,-7%,9%
O=C(NCc1ccccc1)c1cc(-c2cccc(O)c2)on1,17%,?,6.5µM*,-7%,2%
O=C(Cc1csc(Nc2nc(=S)[nH]c3ccccc23)n1)NCCCN1CCN(c2ccccc2F)CC1,-30%,7.3µM*,18µM*,6%,18%
COc1ccccc1N=C1SC(C(=O)Nc2cccc(Cl)c2Cl)C(N)=C1C(N)=O (stereo not given),-4%,12µM*,23µM*,6%,-1%
SMILES,a7 integrin act,MCF10A rerep,SW480 rereplic,Mito fusion yeast,A-T KAP1 phos
CCOC(=O)CCS(=O)(=O)c1nc(-c2ccccc2)cc(C(F)(F)F)n1,-47%,?,27%,-26%,1%
CC(C)COP(=O)(c1ccc(N(C)C)cc1)C(O)c1ccccc1F (stereo not given),-3%,1%,-29%,5%,-10%
COC(=O)c1cc(C(=O)c2cc(F)ccc2O)cn2c(=O)c3c(C)c(C)sc3nc12,?,3.7µM*,?,-14%,-7%
S=C(NCCc1ccccn1)Nc1ccccc1Cl,-33%,14%,9.2µM*,-6%,-2%
CNC(=O)CSc1nnc(NC(=O)C2CC(=O)N(c3ccccc3OC)C2)s1 (stereo not given),22%,1%,-33%,1%,7%
Cc1ccc(S(=O)(=O)c2c(N)n(Cc3ccco3)c3nc4ccccc4nc23)cc1C,4%[7.66 µM],15µM*,?,24%,15%
COc1ccc(C2c3cc4c(cc3OC(N3CCOCC3)C2C)OCO4)c(OC)c1 (stereo not given),11%,2.9µM*,?,nt,nt
C[C@@]12C(=O)Nc3ccccc3C(=O)N1[C@H]1c3cc(Br)ccc3OC[C@@H]1[C@@H]2c1ccccc1,-11%,3.3µM*,?,?,15%
COCC(=O)N/N=C\c1cccc(OC)c1OC/C=C/c1ccccc1,-24%,11%,16µM*,8%,15%
COc1ccc(N=Cc2c(O)ccc3ccccc23)cc1,-9%,-1%,4%,-3%,14%
COc1ccc(Oc2ccc(/C=C/C(=O)c3cccc(OC)c3)cc2[N+](=O)[O-])cc1,2%,6.5µM*,?,2%,5%
Cc1ccccc1N1C(=O)CC(Sc2nnc(-c3ccccc3)o2)C1=O (stereo not given),-63%,?,16µM*,-16%,-8%
CC1(c2nnc(-c3ccccc3)o2)CC(c2ccc(Cl)cc2)=NO1 (stereo not given),-1%,27%,-3%,?,10%
COCCCNC(=S)NCCNc1nc2c(C)c(C)ccc2cc1C#N,-9%,23µM*,?,2%,3%
COC(=O)CN1C(=S)N(c2ccc(Cl)cc2)C(=O)C1CC(=O)Nc1ccc(Cl)cc1 (stereo not given),2%,?,-3%,1%,6%
CNc1ccc(Br)cc(C(=O)/C=C/c2cccc(OC)c2)c1=O,-70%,18µM*,?,3%,nt
N#CC(=C1C=C(Br)C(=NO)C=C1Cl)c1cccc2ccccc12,-50%,nt,nt,nt,nt
CSCCC(NC(=O)c1ccc(Cl)cc1Cl)C(=O)N(C)Cc1nc2ccccc2c(=O)[nH]1 (stereo not given),-43%,0%,11%,-7%,-6%
CCOC(=O)c1c(NC(=O)CN(CC)CC)sc2c1CCC2,-25%,?,-3%,-4%,22µM*
N#Cc1ccc(CC(=O)c2ccccc2)[nH]c1=O,8%,2%,16%,nt,nt
O=C(N[C@@H](Cc1c[nH]c2ccccc12)C(=O)O)C1CCN(S(=O)(=O)c2cccs2)CC1,?,20%,-14%,2%,2%
CCC(CC)C(=O)Nc1cccc(C(=O)N2CCCCCC2)c1,-8%,21µM*,?,0%,1%
CCc1ccc(C2=NNC(=Nc3cccc(S(=O)(=O)N(C)C)c3)SC2)cc1,-52%,?,21µM*,-3%,3%
Nc1c2c(nc3ccc(Br)cc13)N(C1CCCCC1)CC2,nt,nt,nt,0%,-2%
CCOC(=O)C1(Cc2ccc(OC)cc2)CCN(C(=O)c2ccc3[nH]ccc3c2)CC1,?,12µM*,?,-21%,2%
